Test results published in PubChem BioAssay AID602144 (Vanderbilt Specialized Chemistry Center, 2011).
Activity calls are given as the source filed them. Cut-off read from the data, not from the text of the source: active = remaining activity below about 50%; inactive = the rest.

Each compound was assayed against Phospholipase D1 (Homo sapiens) (UniProt Q13393) (assay: cellular phospholipase D1 activity inhibition – Calu-1 cells, single concentration (AID 602144;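 note: tested at 200 nM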)). Details: cellular PLD1 activity, hits give low values.
Sequence of Phospholipase D1 (Homo sapiens) (Q13393 whole entry, looked up): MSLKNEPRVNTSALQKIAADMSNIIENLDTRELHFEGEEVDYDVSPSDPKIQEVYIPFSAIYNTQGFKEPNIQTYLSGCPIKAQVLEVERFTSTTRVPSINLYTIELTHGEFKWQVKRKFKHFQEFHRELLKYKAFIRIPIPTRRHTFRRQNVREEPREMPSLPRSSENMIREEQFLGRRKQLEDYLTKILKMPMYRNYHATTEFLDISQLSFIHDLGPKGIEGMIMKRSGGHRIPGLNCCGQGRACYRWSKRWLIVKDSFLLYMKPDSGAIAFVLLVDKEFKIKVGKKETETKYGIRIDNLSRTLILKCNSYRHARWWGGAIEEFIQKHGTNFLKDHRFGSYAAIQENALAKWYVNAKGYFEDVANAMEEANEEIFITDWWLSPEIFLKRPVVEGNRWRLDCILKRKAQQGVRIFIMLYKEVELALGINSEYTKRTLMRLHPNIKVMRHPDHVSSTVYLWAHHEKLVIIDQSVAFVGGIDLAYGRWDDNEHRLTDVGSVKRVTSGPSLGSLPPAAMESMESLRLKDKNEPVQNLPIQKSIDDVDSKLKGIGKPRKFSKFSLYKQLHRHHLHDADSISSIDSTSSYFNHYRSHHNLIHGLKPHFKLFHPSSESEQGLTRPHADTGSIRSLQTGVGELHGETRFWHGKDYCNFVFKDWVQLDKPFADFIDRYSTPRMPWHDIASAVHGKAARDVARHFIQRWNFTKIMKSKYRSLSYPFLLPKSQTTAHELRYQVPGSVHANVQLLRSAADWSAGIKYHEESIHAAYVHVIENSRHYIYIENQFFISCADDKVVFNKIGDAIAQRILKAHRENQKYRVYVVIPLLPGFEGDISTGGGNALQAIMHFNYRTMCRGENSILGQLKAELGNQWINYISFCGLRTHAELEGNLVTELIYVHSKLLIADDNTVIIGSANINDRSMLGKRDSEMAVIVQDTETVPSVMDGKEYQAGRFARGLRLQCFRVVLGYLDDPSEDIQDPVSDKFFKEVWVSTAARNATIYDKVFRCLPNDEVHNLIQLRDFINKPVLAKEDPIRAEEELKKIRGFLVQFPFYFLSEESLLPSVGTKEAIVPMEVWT
Sequence of Phospholipase D1 (Homo sapiens) (Q13393 whole entry, looked up): as above

SMILES	remaining activity
O=C(NCCN1CCN(c2ncccn2)CC1)c1ccc2ccccc2c1	118% (inactive)
O=C(NCCN1CCC(n2c(=O)[nH]c3ccccc32)CC1)Nc1ccccc1C(F)(F)F	131% (inactive)
O=C(N[C@@H](Cc1ccccc1)CN1CCC(n2c(=O)[nH]c3ccccc32)CC1)c1ccc2ccccc2c1	113% (inactive)
O=C1c2ccccc2C(=O)N1CCN1CCC(n2c(=O)[nH]c3cc(Cl)ccc32)CC1	107% (inactive)
C[C@H](CN1CCC(n2nnc3ccccc32)CC1)NC(=O)c1ccc2ccccc2c1	27.1% (active)
C[C@@H](CN1CCC(n2c(=O)[nH]c3ccccc32)CC1)NC(=O)C1C[C@H]1c1ccccc1 (some centres not stated)	25.5% (active)
C[C@@H](CN1CCC(c2nc3ccc(F)cc3[nH]2)CC1)NC(=O)[C@H]1CC1c1ccccc1 (some centres not stated)	88% (inactive)
O=C(NCCN1CCC2(CC1)CNCc1ccccc12)c1cnc2ccccc2c1	95.4% (inactive)
O=c1[nH]c2ccccc2n1C1CCN(CCNS(=O)(=O)c2cc(Cl)ccc2Cl)CC1	104% (inactive)
O=C1c2ccccc2C(=O)N1CCCNc1ccc2ccccc2c1	145% (inactive)
Cc1ccc(C(=O)NCCN2CCN(c3ccncc3)CC2)cc1	148% (inactive)
C[C@@H](CN1CCC(n2c(=O)[nH]c3cc(-c4ccc(F)c(F)c4)ccc32)CC1)NC(=O)[C@H]1C[C@@H]1c1ccccc1	59% (inactive)
O=C(NCCN1CCC(n2c(=O)[nH]c3ccccc32)CC1)c1ccc2c(ccc3ccc4ccccc4c32)c1	74.8% (inactive)
O=C(C1C[C@@H]1c1ccccc1)N1CCC2(CC1)C(=O)NCN2c1ccccc1 (some centres not stated)	86% (inactive)
O=C1c2ccccc2C(=O)N1CCN1CCC(n2c(=O)[nH]c3ccccc32)CC1	112% (inactive)
Cn1c(C2CCN(CC3(N)CCCC3)CC2)nc2ccccc21 (tested in a mixture with another compound)	95% (inactive)
O=C(NCCN1CCC(n2c(=O)[nH]c3ccccc32)CC1)c1cnccn1	76.7% (inactive)
O=C(NCCN1CCN(c2ccncc2)CC1)c1c2ccccc2cc2ccccc12	183% (inactive)
O=C(NCCN1CCC2(CC1)CNCc1ccccc12)c1ccc2ccccc2c1	122% (inactive)
Cc1ccc(C(=O)N[C@@H](C)CN2CCC(n3c(=O)[nH]c4cc(Cl)ccc43)CC2)cc1	12.1% (active)
O=c1[nH]c2ccccc2n1C1CCN(CCNC(=S)Nc2ccccc2F)CC1	109% (inactive)
C[C@@H](CN1CCC(n2c(=O)[nH]c3ccccc32)CC1)NC(=O)c1ccc2ncccc2c1	29.2% (active)
C[C@@H](CN1CCC2(CC1)CCN(C)C2=O)NC(=O)c1ccc2ccccc2c1	122% (inactive)
O=C(NCCN1CCC2(CC1)CCN(c1ccccc1)C2=O)c1ccc2ccccc2c1	113% (inactive)
Cc1ccc(C(=O)N[C@@H](C)CN2CCC(n3c(=O)[nH]c4cc(Br)ccc43)CC2)cc1	13% (active)
C[C@@H](CN1CCC(n2c(=O)[nH]c3cc(-c4cccnc4)ccc32)CC1)NC(=O)[C@H]1C[C@@H]1c1ccccc1	53.2% (inactive)
C[C@@H](CN1CCC(n2c(=O)[nH]c3cc(-c4ccccc4)ccc32)CC1)NC(=O)[C@H]1C[C@@H]1c1ccccc1	67.4% (inactive)
